KDM5B inh – KDM5B demethylase inhibition; KDM5B demethylase, FDH-coupled NADH fluorescence (FDH is formaldehyde dehydrogenase); Potency, µM (titrated, usually from 57.7 µM), hits mostly inhibitors; 2.6% of 220,000 active; AID 1347165; active = well fitted inhibition curve with a large enough effect; also: 0% is about no effect; nearly all actives have a fitted effect of over 70% in size
Target sequence (Q9UGL1 whole entry, looked up): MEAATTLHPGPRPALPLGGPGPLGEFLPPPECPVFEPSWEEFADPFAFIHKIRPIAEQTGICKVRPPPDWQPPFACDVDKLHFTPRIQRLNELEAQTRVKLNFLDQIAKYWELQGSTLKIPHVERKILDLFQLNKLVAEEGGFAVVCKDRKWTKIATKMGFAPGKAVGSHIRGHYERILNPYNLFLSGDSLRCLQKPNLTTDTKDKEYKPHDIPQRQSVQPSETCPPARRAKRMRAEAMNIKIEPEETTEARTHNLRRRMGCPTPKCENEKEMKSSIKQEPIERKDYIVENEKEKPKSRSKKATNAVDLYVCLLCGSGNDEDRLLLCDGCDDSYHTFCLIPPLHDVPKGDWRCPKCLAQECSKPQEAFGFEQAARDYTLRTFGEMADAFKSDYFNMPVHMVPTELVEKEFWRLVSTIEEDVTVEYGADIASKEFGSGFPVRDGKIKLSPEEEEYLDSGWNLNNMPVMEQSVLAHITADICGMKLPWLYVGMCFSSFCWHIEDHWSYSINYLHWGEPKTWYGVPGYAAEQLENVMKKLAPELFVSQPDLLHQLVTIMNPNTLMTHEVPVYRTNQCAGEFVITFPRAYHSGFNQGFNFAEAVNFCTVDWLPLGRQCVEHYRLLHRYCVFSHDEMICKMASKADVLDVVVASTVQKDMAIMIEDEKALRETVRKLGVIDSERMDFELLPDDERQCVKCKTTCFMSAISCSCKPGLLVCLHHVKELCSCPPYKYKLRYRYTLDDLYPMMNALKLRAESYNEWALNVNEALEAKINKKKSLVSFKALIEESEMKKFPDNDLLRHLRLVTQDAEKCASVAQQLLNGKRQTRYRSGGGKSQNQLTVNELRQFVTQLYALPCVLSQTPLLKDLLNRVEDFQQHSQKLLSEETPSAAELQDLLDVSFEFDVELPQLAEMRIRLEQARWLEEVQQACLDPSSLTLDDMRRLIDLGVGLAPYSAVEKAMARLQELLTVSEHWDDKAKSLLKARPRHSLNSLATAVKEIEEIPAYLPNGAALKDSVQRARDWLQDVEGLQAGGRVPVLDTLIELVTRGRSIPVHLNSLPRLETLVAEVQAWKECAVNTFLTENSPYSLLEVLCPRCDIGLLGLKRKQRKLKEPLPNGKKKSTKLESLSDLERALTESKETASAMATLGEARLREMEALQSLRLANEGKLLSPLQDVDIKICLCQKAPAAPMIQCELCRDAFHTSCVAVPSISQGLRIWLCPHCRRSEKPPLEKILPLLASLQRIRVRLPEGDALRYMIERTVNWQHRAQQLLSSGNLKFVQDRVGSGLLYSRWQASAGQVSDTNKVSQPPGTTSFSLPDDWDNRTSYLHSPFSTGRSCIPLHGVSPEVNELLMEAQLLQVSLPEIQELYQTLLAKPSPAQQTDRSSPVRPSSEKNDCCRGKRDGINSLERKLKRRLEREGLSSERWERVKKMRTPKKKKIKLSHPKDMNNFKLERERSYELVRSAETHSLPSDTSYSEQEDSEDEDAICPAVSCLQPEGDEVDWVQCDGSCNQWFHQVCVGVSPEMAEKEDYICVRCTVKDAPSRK
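Compound dilutions met 200 nM (final) KDM5BΔAP for 10 min at room temperature before substrate addition. The substrate mix held 12.5 µM H3K4me3 with cofactors 25 µM α-ketoglutarate and 50 µM Fe²⁺. NADH signal gain over 30 min defined activity.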
Active calls of the source: *; i = inactive. The sample as a whole holds a higher share of hits than the screen did. Potency is read from the fitted curve at half-maximal effect.

SMILES	KDM5B inh
CCN(CC)C(=S)SC(c1ccc2ccccc2c1[N+](=O)[O-])S(=O)(=O)c1ccc(C)cc1 (stereo not given)	i
COc1ccc(Nc2cnc3ccc(-c4ccc(F)cc4)nn23)cc1OC	i
CC(C)NC(=O)N1Cc2ccccc2OC2(CCN(C(=O)c3ccc4[nH]ccc4c3)CC2)C1	i
CC1(COCC2CC2)COc2ccc(C(=O)NCc3cccc(F)c3)cc2N1 (stereo not given)	40µM*
COC[C@@H]1CN(c2ncccn2)C[C@H]1C(=O)O	16µM*
COc1ccc([C@@H]2CN(c3ncccc3C#N)C[C@H]2NC(C)=O)cc1	28µM*
CCc1ccc(CCC(=O)NNc2cccc(Cl)c2)cc1	i
Cc1cc(C(=O)CSc2nnc(COc3ccccc3Cl)n2C)c(C)n1CC(F)(F)F	i
O=C(N[C@@H]1CCC[C@@H]1C(=O)N1CCN(c2ncccn2)CC1)c1ccncc1	i
CCCCCCNC(=S)Nc1ccc(Br)cc1	i
CN1CCCN(C(=O)C2CCCO2)c2ccccc21 (stereo not given)	i
Cc1ccc(NC(=O)C2CCN(c3cc(C(F)(F)F)ncn3)CC2)cc1F	i
Cc1cc(C)n(CCC(=O)N2CCCn3cc(-c4ccccc4)nc32)n1	i
COc1cccc(COC(=O)c2ccc3c(c2)NC(=O)CS3)c1	i
O=C(c1ccc(F)cc1Cl)N1CCC(CCc2ccc(O)cc2)CC1	i
CSc1ccc(NC(=O)c2cc3c(N4CCSCC4)nc(C)cn3n2)cc1	i
CN(C)C(=O)c1cnn2ncccc12	32µM*
Cc1nn2c(c1-c1ccccc1Oc1ccccc1)N(C(=O)c1ccc(F)cc1)CCC2	i
COCCN1C(=O)c2ccccc2C(C(=O)NCc2ccc(Cl)cc2)C12CCCC2 (stereo not given)	25µM*
N#C/C(=C/c1ccc(O)cc1)c1nc(C2CC2)cs1	i
Cc1ccc(S(=O)(=O)NCC2CCC(C(=O)NCC(=O)NCc3ccco3)CC2)cc1 (stereo not given)	i
O=C(Cc1ccc(Cl)cc1)N1CCN(c2ccc(F)cc2)CC1	i
COc1cccc(-c2ccc3c(n2)c(=O)ncn3CC2CC2)c1	i
CC(C)(C)c1ccc(C(=O)N2CCCC3(C2)NC(=O)N(Cc2ccccc2)C3=O)cc1 (stereo not given)	i
C=C(C)COc1ccc2c(=O)c(Oc3ccc(C(=O)OC)cc3)coc2c1	i
SMILES	KDM5B inh
O=C(c1sc2cc(Cl)ccc2c1Cl)N(Cc1ccccc1)C1CCS(=O)(=O)C1 (stereo not given)	i
COc1ccc(CN2CCC3(CC2)CC(C(C)C)=NO3)cc1	i
COCCCNc1ncnc2sc3c(c12)CCNC3	25µM*
O=C(NCC(c1ccco1)N1CCOCC1)c1sc2ccccc2c1Cl (stereo not given)	i
CC(C)(C)c1ccc(NC(=O)O[C@@H]2CO[C@H]3[C@@H]2OC[C@@H]3Nc2nccc(-c3ccccc3)n2)cc1	i
O=C(CCc1ccccc1Cl)NC1CCN(C2CC2)C1 (stereo not given)	i
Cc1ccc(C(=O)N2CCC3(CCCN(Cc4cccc(F)c4F)C3)C2)s1 (stereo not given)	i
CN1C(=O)c2cccn2CC1CNC(=O)c1cc(CN2CCOCC2)on1 (stereo not given)	i
CC(=O)c1ccc(NC(=O)O[C@@H]2CO[C@H]3[C@@H]2OC[C@@H]3n2nnnc2SCc2ccco2)cc1	i
CC(=O)c1cccc(NC(=O)c2ccccc2CSc2nc3ccccc3o2)c1	i
COCC(=O)N(C1CCOCC1)C1CCN(S(=O)(=O)c2cccnc2)CC1	i
Cc1noc2c(-c3cccnc3NCCCn3ccnc3)cc(-c3ccccc3)nc12	35µM*
CCC(C)NC(=O)CCc1ccc(C#N)cc1 (stereo not given)	i
Cc1ccc(CC(=O)N2CCCN(c3cc(-c4ccccc4)[nH]n3)CC2)cc1	28µM*
O=C(c1cc2cc(Br)ccc2o1)c1ccc(F)cc1F	i
CC(C)NC(=O)c1cc(-c2ccc([S+](C)(=O)[O-])cc2)c2cccn2n1	i
Cn1c(=O)c2c(nc(Cl)n2CC(=O)NCc2ccccc2Cl)n(C)c1=O	i
CCCc1nc2c(-c3ccccc3)c(C)[nH]n2c(=O)c1Cl	i
COc1ccc(-c2ccc(-c3nc(CC(C)C)no3)cn2)c2cccnc12	28µM*
Cc1ccc2cccc(NC(=O)COc3cccc(C)c3C)c2n1	i
Cc1ccc2nc(C3CCN(Cc4ccc(-c5cccs5)cc4)CC3)[nH]c(=O)c2c1	28µM*
CC(C)(C)c1ccc(C(=O)C(=O)N(Cc2cccs2)C2CC2)cc1	i
O=C(c1ccc(OCc2cscn2)cc1)N1CCN(C2CCS(=O)(=O)C2)CC1 (stereo not given)	i
COc1ccc(-c2nc(C3CC(=O)N(c4ccc(F)cc4)C3)no2)cc1F (stereo not given)	i
Fc1ccc(CNCCN2CCCC2)cc1	i
SMILES	KDM5B inh
COc1ccc(CNC(=O)NOCc2ccccc2)cc1	i
O=C(Cn1ccn2nc(-c3ccccc3)c(CO)c2c1=O)NCc1ccc(F)cc1F	i
Cc1cccc(-c2ccc3c(c2)C(=O)N2CC[C@H](NC(=O)CCC(=O)O)[C@H]2C(=O)N3)c1C	i
Cc1oc2ncn(C)c(=O)c2c1C(=O)N1CCN(c2ccccc2F)CC1	i
CCC(=O)N1N=C(c2cc(Cl)ccc2Cl)CC1c1ccc2nccnc2c1 (stereo not given)	i
CCc1ccc(CN2CCC(CNC(=O)C(C)(C)C)CC2)nc1	i
CC(C)c1nccn1CCCNC(=O)c1ccc(N2CCC(CO)CC2)nc1	i
Cc1ccc(NC(=O)Cn2cccc2-c2nc(-c3ccc4c(c3)OCO4)no2)cc1	i
CC(=O)c1c(C)nn(CC(=O)N2CCn3nc(Cc4ccccc4)cc3C2)c1C	i
Fc1cccc(NC(=S)NC2CC2)c1	i
CCCNc1c(NC(=O)Nc2ccc(OC)cc2)c(=O)oc2ccccc12	i
O=C1NCCCCCN(C(=O)Cc2cccc(F)c2)[C@H]2CCC[C@@H]12	i
Cn1ccnc1C(NC(=O)c1nn(C)c(=O)c2ccccc12)c1ccc(F)cc1 (stereo not given)	i
COc1ccc(CN2CCCC3(CC(c4ccccn4)=NO3)C2)cc1 (stereo not given)	i
COCCNC(=O)c1nc(-c2ccc(OC)cc2)c2ccccn12	89µM*
Cc1noc(C)c1CCCNC(=O)c1ccc(N2CCN(CC3CC3)CC2)nc1	28µM*
CCN(Cc1cccc(F)c1)C(=O)Cn1nnn(-c2cccs2)c1=O	i
CCOCCCNC(=O)CCC1CCN(C(=O)c2ccccc2)CC1	i
COc1ccc2nc(C#N)ccc2c1	i
O=C(N[C@H]1CCN2C(=O)c3cc(/C=C/c4ccccc4)ccc3NC(=O)[C@H]12)C1CCCC1	32µM*
C[S+](=O)([O-])c1ccc(-c2cc(C(=O)NCc3cccnc3)nn3cccc23)cc1	i
Cc1cc(NC(=O)NCC(c2ccc(C)o2)N2CCOCC2)no1 (stereo not given)	i
CN(C)c1cccc(NC(=O)c2ccc3c(c2)NC(C)(COc2ccccc2)CO3)c1 (stereo not given)	32µM*
O=C(NCCCn1ccnc1)c1ccc(Cl)cc1	i
CN1CCN(Cc2ccc(Nc3cnc4ccc(-c5ccccc5)nn34)cc2)CC1	i
SMILES	KDM5B inh
Cc1ccc(NC(=O)N2CCCN(S(C)(=O)=O)C(c3ccccc3)CC(=O)NCC2)cc1C (stereo not given)	i
CN(Cc1ccsc1)C(=O)c1ccc(-c2ccccc2)cc1	i
CCOc1ccc(CN2C[C@@H](COC)[C@H](C(=O)N(C)C)C2)cc1	i
COc1ccc(-c2nnc([C@H]3CCN(Cc4cccc(C#N)c4)C3)o2)cc1	i
CCc1cc(C(c2ccc(OC)c(OC)c2)N2CCN(CC)CC2)c(NC(=O)c2ccco2)s1 (stereo not given)	i
COc1ccccc1NC(=O)CSc1nc2c(c(=O)[nH]1)CN(Cc1ccc3c(c1)OCO3)CC2	i
